# Source: PubChem BioAssay (National Center for Advancing Translational Sciences (NCATS))
# KB-3-1 tox – KB-3-1 parental cell cytotoxicity; KB-3-1 viability, CellTiter-Glo ATP luminescence, 72 h; Potency, µM (doses to about 46.1 µM), actives largely listed as cytotoxic; 1.4% of 400,000 active; AID 1347075; further: nearly all actives have a fitted effect of over 60% in size
#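 Multi-concentration cytotoxicity screen in KB-3-1 cells grown in DMEM lacking phenol red with 10% FBS. After 72 h at 37 °C with compound, ATP-dependent luminescence was recorded.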
# KB-V1 cytotox – KB-V1 MDR subline cytotoxicity | KB-V1 MDR cells viability, CellTiter-Glo, 72 h | Potency, µM (doses to about 46.1 µM), most hits filed as cytotoxic | 3.4% of 400,000 active | AID 1347076; further: nearly all actives have a fitted effect of over 60% in size
#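 qHTS viability screen in drug-selected KB-V1 MDR cells: 72 h compound treatment at 37 degrees C, ATP luminescence end point.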
# HT1080 IDH1KD tx – HT-1080 IDH1 knockdown cell toxicity (counter line) | HT-1080 IDH1 knockdown viability, ATP luminescence, 48 h | AID 686971 | Potency, µM (highest dose often 46.1 µM), for inactives: top-dose activity, negative = toxicity, usual class: cytotoxic | 2% of 360,000 active;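 further: 0% = DMSO wells and -100% = cell-free medium wells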
#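 Luminescent ATP read-out (CellTiter-Glo, 10 min at room temperature) after 48 h compound exposure at 37 °C gave viability of IDH1-knockdown HT-1080 cells. Activity was normalised to DMSO and cell-free wells, then fitted as concentration-response curves.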
# DT40 TDP1 no CPT – qHTS for Inhibitors of human tyrosyl-DNA phosphodiesterase 1 (TDP1): qHTS in cells in absence of CPT. AID 686978, 2013. DT40 Tdp1-/- hTDP1 cells, no CPT, ATP luminescence, 48 h. 15% of 420,000 active. Potency, µM (highest dose often 46.2 µM), inactives show top-dose activity change, negative = growth inhibition, usual class: inhibitors; further: nearly all actives have a fitted effect of over 55% in size
#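 Chicken DT40 Tdp1-/- cells complemented with human TDP1, screened without camptothecin (DMSO vehicle only), 400 cells/well. Compounds pin-transferred, cells incubated at 37 °C for at least 48 hr. Growth read as ATP-dependent luminescence (CellTiter-Glo, 30 min at RT).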
# HT1080NT lethal – kills 2HG-producing HT-1080-NT fibrosarcoma cells; HT-1080-NT fibrosarcoma viability, CellTiter-Glo ATP luminescence, 48 h; Potency, µM (series often up to 46.1 µM), for inactives: at the highest dose activity, negative = less viability, most hits filed as cytotoxic; 1.6% of 360,000 active; AID 686970;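 further: NT is the 2HG producing partner of a matched IDH1 knockdown line; 0% = DMSO-treated cells and -100% = media-only wells without cells; nearly all actives have a fitted effect of over 55% in size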
#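 750 cells/well, RPMI + 5% FBS; 2 h settle, compound pin-transfer, 48 h at 37 degrees C. CellTiter-Glo 10 min RT, luminescence. Normalized to DMSO and media-only wells.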
# DT40 TDP1 CPT – DT40-hTDP1 cell growth loss with CPT; chicken DT40 Tdp1-/-;hTDP1 cells + 20 nM CPT, ATP luminescence, 48 h; Potency, µM (doses to about 46.2 µM), inactives show top-dose activity change, negative = growth inhibition, actives largely listed as inhibitors; 12% of 420,000 active; AID 686979; further: nearly all actives have a fitted effect of over 55% in size
#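 Cell growth measured by CellTiter-Glo luminescence after a minimum 48 h, 37 C compound exposure with 20 nM CPT in Tdp1-knockout DT40 cells stably expressing hTDP1, seeded 400/well; qHTS titration format.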
# An asterisk follows results filed as active; i = inactive; u = inconclusive; x = no result given; [ ] = another dose, or the depositor's remark. Sampled rows, rich in hits. Any-hit rate of the full collection: about 19%. The call rests on the fitted dose curve; in most records, active means well fitted curve in the direction sought with a large enough effect; inconclusive means small, poorly fitted or top-dose-only effect, or another doubt; inactive means no such curve, though single readings can be large; an effect the other way counts as inactive or inconclusive. Unless noted, on the % scale 0 is the no-effect control and ±100 the full control effect; potency means the concentration at half of the fitted maximal effect.
SMILES,KB-3-1 tox,KB-V1 cytotox,HT1080 IDH1KD tx,DT40 TDP1 no CPT,HT1080NT lethal,DT40 TDP1 CPT
O=S(=O)(NCc1c(Cl)cccc1Oc1ccccc1)c1ccc(F)cc1,16µM*,i,3%,u,-2%,u
O=C(c1cccc(S(=O)(=O)NCc2ccccc2)c1)N1CCN(c2ccccc2Cl)CC1,u,i,u,u,u,15µM*
O=C(NCc1ccncc1)c1ccc(-c2ccc(F)c(F)c2)c2ccoc12,i,u,u,6.5µM*,u,4.1µM*
CCOC(=O)C1(Cc2cccc(OC)c2)CCN(Cc2cccc(OC)c2OC)CC1,i,u,u,18µM*,u,u
COc1cccc(Cn2c(=O)c(-c3ccccc3)nc3cncnc32)c1,x,x,x,-26%,x,u
C=C(C)CC1(NC(C)c2ccccc2)CCCCC1 (configuration not stated),i,i,-13%,u,1%,23µM*
CCc1noc(C)c1C(=O)Nc1nc2ccc(F)cc2s1,i,i,-14%,-16%,-10%,7%
Fc1ccccc1COc1ccccc1/C=N/Nc1nc(N2CCCC2)nc(N2CCCC2)n1,i,u,15%,21µM*,0%,u
Cn1c2c(c3cnc4cc(Cl)ccc4c31)CN(Cc1ccc(Cl)cc1)CC2,u,i,x,7.1µM*,x,7.9µM*
S=C(N/N=C/c1cccs1)NC1CC2CCC1C2 (configuration not stated),i,u,u,u,u,-27%
CC1C=CCC2C(=O)N(c3cccc(C(=O)N4CCN(c5ccc(F)cc5)CC4)c3)C(=O)C12 (configuration not stated),i,18µM*,-3%,-23%,5%,u
O=C(Nc1ccc(OC(F)(F)F)cc1)c1ccc2nccnc2c1,i,i,u,u,-29%,-96%
Cc1sc2ncn(CC(=O)NCC(=O)N3CCN(c4ccccc4F)CC3)c(=O)c2c1C,i,i,9%,8%,16%,-2%
CC(C)Sc1cc(N2CCOCC2)nc(-c2ccccc2)n1,i,i,-22%,16µM*,-13%,23µM*
Cn1c(C(=O)N/N=C/c2ccccc2)cc2ccccc21,i,i,6%,u,0%,0%
Cc1ccc(NC(=O)N(Cc2ccco2)C(C)c2ccco2)cc1C (configuration not stated),i,i,0%,23µM*,8%,u
Cc1ccc(NC(=O)CN2C(=O)CNC2=O)cc1,i,i,-3%,2%,-2%,-4%
NC(=O)Cn1cc(/C=N\NS(=O)(=O)c2ccc(F)cc2)c2ccccc21,i,i,-29%,23µM*,-19%,-3%
COc1ccc(CC(=O)NCC2CCCN(Cc3ccc(SC)cc3)C2)cc1 (configuration not stated),i,i,2%,-30%,7%,1%
Cc1cccc(Cc2cnc(NC(=O)c3ccc(C)o3)s2)c1,u,i,u,u,-4%,u
COc1ccc(-c2cc([C@H]3[C@@H]4C=CCC[C@@]4(C)C(=O)N3Cc3ccccc3)ccc2F)cc1OC,u,u,u,u,u,26µM*
O=S(=O)(c1ccccc1C(F)(F)F)N1CCC(n2cnc3ccccc32)CC1,i,9.2µM*,-5%,u,1%,u
COc1ccc(C(=O)Nc2cc(OC)c(NC(=O)Nc3ccccc3)cc2OC)cc1,i,i,u,18µM*,u,u
CC1CCCCN1C(=O)CSc1nnc(Cc2ccccc2)n1C (configuration not stated),i,i,20%,1%,14%,1%
CC1(C(=O)Nc2ccc3c(c2)OCCO3)CCN1C(=O)Cc1ccc(-c2ccccc2)cc1 (configuration not stated),u,18µM*,u,u,u,u
SMILES,KB-3-1 tox,KB-V1 cytotox,HT1080 IDH1KD tx,DT40 TDP1 no CPT,HT1080NT lethal,DT40 TDP1 CPT
CCOc1ccc(NC(=O)CCS(=O)(=O)c2ccc3c(c2)n(C)c(=O)c(=O)n3C)cc1,x,x,x,4%,x,16%
CN(CC(=O)Nc1ccccc1C(=O)N1CCCC1)S(=O)(=O)c1ccc(Cl)cc1,i,7.3µM*,-1%,1%,8%,-17%
Cc1nn(CCC(=O)NNC(=S)Nc2ccc(F)cc2)c(C)c1Br,i,i,-1%,u,0%,u
Cc1ccc(CNc2ccc(S(=O)(=O)N3CCOCC3)cc2[N+](=O)[O-])cc1,i,5.2µM*,-8%,u,0%,u
CC(C(=O)O)c1ccc2c(c1)CC(=O)c1ccccc1S2 (configuration not stated),x,x,x,-11%,x,-2%
COc1ccc(OC)c(/C=N/NC(=O)c2ccncc2)c1,i,i,10%,-2%,0%,25%
Cc1nc(-c2coc3c(CN(C)C)c(O)ccc3c2=O)cs1,i,i,-6%,-11%,2%,u
COc1ccc(CNC(=O)C[C@H]2C(=O)N(CCc3ccccc3)C[C@@H]2Cc2ccccc2)cc1,u,u,-1%,22µM*,3%,16µM*
CCOc1ccccc1N(C)C(=O)CCS(=O)(=O)c1ccc2c(c1)NC(=O)C(C)S2 (configuration not stated),i,i,-1%,21µM*,2%,u
Cc1ccc(N/N=C/c2cccnc2)cc1,u,21µM*,8.2µM*,-7%,u,-11%
O=C(Cc1c(F)cccc1Cl)Nc1ccccc1C(=O)N1CCCCC1,i,u,4%,-20%,6%,-7%
COc1ccc(OCCN2CCC(C(=O)NC(c3ccc(OC)cc3)c3ccccn3)CC2)cc1 (configuration not stated),i,i,-2%,-23%,-5%,-14%
